About 79,000 compounds went through this panel and 15% of them were active in at least one assay; those are over-represented in the sample as a whole. Values without a mark were called inactive. Calls of active or inactive are those of the source. Cut-off read from the data, not from the text of the source: active = growth inhibition above about 70%; inactive = the rest.

The assay in a line: NCI Yeast Anticancer Drug Screen. Data for the sgs1 mgt1 strain (AID 161).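 Note: 0% = growth of cultures given vehicle only.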 The conditions noted are these: S. cerevisiae sgs1 mgt1 strain, at 5.0 µM (retest, dose inferred, filed as 0.5), active compounds read high. In a few lines:
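Test agents were incubated with a DNA-repair-mutant yeast strain. Growth was then read and compared against vehicle-treated controls.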
As to `C=C1C(=O)OC2/C=C(\C(=O)O)CC/C=C(\C)CC(OC(=O)/C=C(\C)CC)C12` (stereo unspecified), the growth inhibition was -1%.

In the case of `O/N=C(/Cc1nc2cc(Cl)c(Cl)cc2nc1C/C(=N/O)c1ccncc1)c1ccncc1`, the growth inhibition is 4%.

Take `Cc1cc(NC(=S)SCc2ccc3c(c2)OCO3)ccc1Br`: the growth inhibition is 54%. Then `CN1C(=O)OC(C)(c2ccccc2)C1=O` (stereo unspecified), with -2%; and `O=C1c2ccccc2C(=O)c2c1cccc2[N+](=O)[O-]`, with 80% (active); and `O=[N+]([O-])c1ccccc1Oc1ccc([N+](=O)[O-])c(C(F)(F)F)c1`, with 0%.

Take `Cc1ccc(O)c(N=Nc2ccc(Cl)cc2)c1`: the growth inhibition is -3%.

Turning to `CC(C)Cc1cc2c(cc1O)CCC1C2CC[C@@]2(C)C1CC[C@@H]2O` (stereo partly specified), the growth inhibition was -12%.

Regarding `CCOC(=O)CC1(C)C(=O)CCCC1=O`, the growth inhibition is 0%. Regarding `OC(c1cc(-c2ccc(Cl)cc2Cl)nc2ccccc12)C1CCCCN1` (stereo unspecified), the growth inhibition is -5%.

On to `COc1ccc(N=Cc2cc(Br)cc(Br)c2O)cc1.COc1ccc(N=Cc2cc(Br)cc(Br)c2O)cc1.[Co]`, for which the growth inhibition is 90% (active).

Regarding `Cc1ccc[n+](CC(=O)C2CCC3C4CC=C5CC(O)CCC5(C)C4CCC23C)c1` (stereo unspecified), the growth inhibition was 5%. Turning to `CN(C)CC(C)(C)C(/C=C/c1ccccc1)=N\Nc1ccccc1`, the growth inhibition was 12%. In the case of `COC1(OC)C2(Cl)C(Cl)=C(Cl)C1(Cl)C1C2C2CC1(C(=O)O)c1ccccc12` (stereo unspecified), the growth inhibition is 17%. In the case of `NC(N)=N/N=C(\c1ccc(F)cc1)c1ccc(C(F)(F)F)cc1`, the growth inhibition was -2%.

Take `O=C1CC(c2ccccc2Cl)C(c2ccccc2Cl)C1` (stereo unspecified): the growth inhibition was -7%.

The record behind these values is PubChem BioAssay (NCI).
